Tests used:
Assay in all cases: thermal shift delta Tm vs DMSO control; higher = stronger stabilization (binding)
Details in all cases: 12.5 µM; protein concentration 2 µM
LOC_OS01G57100-cb003 = test system: LOC_OS01G57100-cb003
Summary of the method: (§1)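 Compounds dissolved in DMSO were added to purified rice kinase domain constructs, which had been expressed in E. coli, for differential scanning fluorimetry. Each well held 19.5 μl of 2 μM kinase in 100 mM potassium phosphate pH 7.5, 150 mM NaCl, 10% glycerol and 5 × SYPRO Orange. Fluorescence was followed from 25°C to 95°C at a rate of 0.05°C/s. Shifts in Boltzmann-fitted melting temperature are triplicate means relative to DMSO-only protein.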

LOC_OS01G60330-cb001 = test system: LOC_OS01G60330-cb001
Summary of the method: as §1

LOC_OS01G60700-cb002 = test system: LOC_OS01G60700-cb002
Summary of the method: as §1

LOC_OS01G63280-cb003 = test system: LOC_OS01G63280-cb003
Summary of the method: as §1

LOC_OS01G67340-cb003 = test system: LOC_OS01G67340-cb003
Summary of the method: as §1

LOC_OS01G70970-cb002 = test system: LOC_OS01G70970-cb002
Summary of the method: as §1

LOC_OS02G07810-cb001 = test system: LOC_OS02G07810-cb001
Summary of the method: as §1

LOC_OS02G08530-cb003 = test system: LOC_OS02G08530-cb003
Summary of the method: as §1

LOC_OS02G14120-cb001 = test system: LOC_OS02G14120-cb001
Summary of the method: as §1

LOC_OS02G17970-cb001 = test system: LOC_OS02G17970-cb001
Summary of the method: as §1

LOC_OS02G45750-cb003 = test system: LOC_OS02G45750-cb003
Summary of the method: as §1

LOC_OS02G54510-cb004 = test system: LOC_OS02G54510-cb004
Summary of the method: as §1

LOC_OS03G04050-cb001 = test system: LOC_OS03G04050-cb001
Summary of the method: as §1

LOC_OS03G12390-cb001 = test system: LOC_OS03G12390-cb001
Summary of the method: as §1

LOC_OS03G27990-cb004 = test system: LOC_OS03G27990-cb004
Summary of the method: as §1

LOC_OS03G50450-cb001 = test system: LOC_OS03G50450-cb001
Summary of the method: as §1

LOC_OS03G50810-cb003 = test system: LOC_OS03G50810-cb003
Summary of the method: as §1

LOC_OS04G35114-cb001 = test system: LOC_OS04G35114-cb001
Summary of the method: as §1

LOC_OS04G38480-cb003 = test system: T1, LOC_OS04G38480-cb003
T1 sequence (whole entry): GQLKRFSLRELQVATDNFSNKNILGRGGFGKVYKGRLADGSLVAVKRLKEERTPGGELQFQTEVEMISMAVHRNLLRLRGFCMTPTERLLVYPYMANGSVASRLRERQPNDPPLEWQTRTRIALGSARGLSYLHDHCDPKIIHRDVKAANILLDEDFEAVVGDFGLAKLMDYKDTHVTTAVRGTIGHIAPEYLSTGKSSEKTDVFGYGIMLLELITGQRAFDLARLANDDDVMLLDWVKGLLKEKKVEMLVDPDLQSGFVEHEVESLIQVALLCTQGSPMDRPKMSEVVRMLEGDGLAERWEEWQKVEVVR
Summary of the method: as §1

LOC_OS04G41100-cb001 = test system: T2, LOC_OS04G41100-cb001
T2 sequence (whole entry): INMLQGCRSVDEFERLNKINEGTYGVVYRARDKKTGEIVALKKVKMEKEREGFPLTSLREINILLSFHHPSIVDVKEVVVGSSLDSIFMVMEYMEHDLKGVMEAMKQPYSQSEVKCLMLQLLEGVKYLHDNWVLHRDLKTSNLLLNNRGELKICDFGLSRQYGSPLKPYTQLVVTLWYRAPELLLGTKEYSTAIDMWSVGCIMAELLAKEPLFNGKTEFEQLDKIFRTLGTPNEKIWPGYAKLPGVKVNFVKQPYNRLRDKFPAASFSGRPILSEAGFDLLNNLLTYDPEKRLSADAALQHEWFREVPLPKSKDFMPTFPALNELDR
Summary of the method: as §1

Compound	thermal shift delta Tm (LOC_OS01G57100-cb003)	thermal shift delta Tm (LOC_OS01G60330-cb001)	thermal shift delta Tm (LOC_OS01G60700-cb002)	thermal shift delta Tm (LOC_OS01G63280-cb003)	thermal shift delta Tm (LOC_OS01G67340-cb003)	thermal shift delta Tm (LOC_OS01G70970-cb002)	thermal shift delta Tm (LOC_OS02G07810-cb001)	thermal shift delta Tm (LOC_OS02G08530-cb003)	thermal shift delta Tm (LOC_OS02G14120-cb001)	thermal shift delta Tm (LOC_OS02G17970-cb001)	thermal shift delta Tm (LOC_OS02G45750-cb003)	thermal shift delta Tm (LOC_OS02G54510-cb004)	thermal shift delta Tm (LOC_OS03G04050-cb001)	thermal shift delta Tm (LOC_OS03G12390-cb001)	thermal shift delta Tm (LOC_OS03G27990-cb004)	thermal shift delta Tm (LOC_OS03G50450-cb001)	thermal shift delta Tm (LOC_OS03G50810-cb003)	thermal shift delta Tm (LOC_OS04G35114-cb001)	thermal shift delta Tm (LOC_OS04G38480-cb003)	thermal shift delta Tm (LOC_OS04G41100-cb001)
COc1cc2ncnc(Nc3ccc(F)c(Cl)c3)c2cc1OCCCN1CCOCC1 [Gefitinib (ZD1839)]	0.37 °C	0.16 °C	1.04 °C	0.4 °C	-0.59 °C	0.28 °C	0.77 °C	0.6 °C	4.78 °C	0.15 °C	1.36 °C	0.04 °C	0.31 °C	1.33 °C	0.64 °C	0.05 °C	1.04 °C	4.83 °C	1.76 °C	0.77 °C
CC(C)(C)S(=O)(=O)c1ccc2nccc(Nc3n[nH]c4ccc(F)cc34)c2c1	0.91 °C	0.99 °C	0.81 °C	-0.25 °C	0.66 °C	0.6 °C	0.19 °C	0.61 °C	0.25 °C	0.37 °C	0.81 °C	0.59 °C	0.15 °C	0.75 °C	0.12 °C	-0.21 °C	0.11 °C	3.68 °C	0.32 °C	0.12 °C
Cc1cc(NC(=O)c2cccc(NC(=O)/C=C/CN(C)C)c2)ccc1Nc1nccc(-c2cccnc2)n1	1.86 °C	0.94 °C	1.77 °C	0.92 °C	0.69 °C	1.62 °C	1.46 °C	1.8 °C	0.95 °C	1.45 °C	3.5 °C	0.3 °C	1.05 °C	2.05 °C	0.81 °C	1.19 °C	1.1 °C	1.79 °C	1.17 °C	0.83 °C
O=C(c1ccc(Nc2nccc(-c3cc4ccccc4s3)n2)cc1)N1CCC(N2CCCC2)CC1 [IKK-16 (IKK Inhibitor VII)]	0.94 °C	12.6 °C	0.43 °C	2.16 °C	3.52 °C	2.66 °C	0 °C	2.32 °C	11.1 °C	0.35 °C	6.42 °C	1.74 °C	0.22 °C	2.55 °C	4.05 °C	1.23 °C	5.04 °C	5.32 °C	3.88 °C	4.91 °C
COCCOc1ccc2c(c1)ncn2-c1ccc2cccc(N3CCC(N)CC3)c2n1	1.13 °C	0.82 °C	0.15 °C	1.35 °C	2.25 °C	8.53 °C	0.59 °C	3.85 °C	11 °C	0.26 °C	16.5 °C	0.43 °C	0.25 °C	1.73 °C	6.71 °C	0.27 °C	8.81 °C	10 °C	2.9 °C	0.51 °C
CN(C)CCOc1ccc(-c2nc(-c3ccncc3)c(-c3ccc4c(c3)CC/C4=N\O)[nH]2)cc1	1.76 °C	0.92 °C	0.49 °C	0.02 °C	-0.45 °C	0.15 °C	1.2 °C	0.96 °C	-0.05 °C	-0.1 °C	0.22 °C	0.08 °C	0.13 °C	-0.23 °C	0.06 °C	0.04 °C	0.55 °C	0.33 °C	0.74 °C	0.3 °C
Cc1cc(Nc2cc(CN3CCOCC3)c3nc(C)c(Cc4ccc(Cl)cc4F)n3n2)n[nH]1	0.41 °C	3.94 °C	-0.8 °C	0.12 °C	1.73 °C	1.25 °C	0.19 °C	0.8 °C	8.86 °C	-0.03 °C	3.56 °C	3.12 °C	-0.22 °C	1.36 °C	0.01 °C	0.47 °C	4.81 °C	2.03 °C	2.46 °C	3.22 °C
NC(=O)c1cnc(N[C@@H]2CCCC[C@@H]2N)nc1Nc1cccc(-n2nccn2)c1	2.55 °C	0.94 °C	1.04 °C	0.28 °C	0.99 °C	2.19 °C	-0.28 °C	4.36 °C	2.99 °C	1.5 °C	2.02 °C	2.55 °C	0.07 °C	1.42 °C	1.98 °C	3.61 °C	0.99 °C	1.31 °C	0.85 °C	0.63 °C
CN1CC[C@H](c2c(O)cc(O)c3c(=O)cc(-c4ccccc4Cl)oc23)[C@H](O)C1 [Flavopiridol (Alvocidib)]	0.96 °C	0.94 °C	0.39 °C	0.37 °C	-0.01 °C	1.4 °C	0.63 °C	1.53 °C	1.28 °C	-0.3 °C	1.64 °C	0.69 °C	0.2 °C	1.66 °C	1.06 °C	0.4 °C	0.4 °C	2.64 °C	0.88 °C	0.66 °C
Cc1c(CN2CCN(C(=O)[C@H](C)O)CC2)sc2c(N3CCOCC3)nc(-c3cnc(N)nc3)nc12 [Apitolisib (GDC-0980, RG7422)]	0.9 °C	0.98 °C	0.46 °C	0.4 °C	0.25 °C	0.37 °C	1.43 °C	1.01 °C	0.42 °C	1.03 °C	0.62 °C	0.4 °C	0.32 °C	0.75 °C	0.18 °C	1.38 °C	0.78 °C	0.55 °C	1.12 °C	0.47 °C
C[C@@H]1COC(Nc2ccc3ncnc(Nc4ccc(OCc5nccs5)c(Cl)c4)c3c2)=N1 [Varlitinib]	1.92 °C	1.09 °C	1.53 °C	1.44 °C	0.64 °C	0.88 °C	0.94 °C	0.76 °C	0.74 °C	1.04 °C	1.53 °C	0.27 °C	0.48 °C	0.13 °C	0.32 °C	0.46 °C	0.41 °C	1.59 °C	1.56 °C	0.59 °C
O=c1c(O)c(-c2ccc(O)c(O)c2)oc2cc(O)cc(O)c12 [Quercetin]	2.71 °C	8.09 °C	0.35 °C	10.7 °C	5.98 °C	2.14 °C	2.05 °C	2.33 °C	3.39 °C	1.77 °C	3.32 °C	0.4 °C	0.73 °C	5.69 °C	2.91 °C	2.18 °C	2.6 °C	4.71 °C	3.37 °C	0.61 °C

From the supplement of paper PMC9694430
